Data: ChEMBL document CHEMBL1961873, “Compounds: GSK PKIS; Assays: Nanosyn kinase panel” (2012)
Several values for one entry are separate records, joined by “and”; a condition that tells them apart may be missing. Identical values can stand only once.

Legend:
[1] = biological target: Ribosomal protein S6 kinase alpha-6 (Homo sapiens) (UniProt Q9UK32); conditions: at 1 µM;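 also: each value is a mean inhibition of RSK4 from a GSK PKIS panel screen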
[2] = biological target: T1, Serine/threonine-protein kinase Sgk1 (Homo sapiens) (UniProt O00141); conditions: at 0.1 µM
T1 sequence (whole entry): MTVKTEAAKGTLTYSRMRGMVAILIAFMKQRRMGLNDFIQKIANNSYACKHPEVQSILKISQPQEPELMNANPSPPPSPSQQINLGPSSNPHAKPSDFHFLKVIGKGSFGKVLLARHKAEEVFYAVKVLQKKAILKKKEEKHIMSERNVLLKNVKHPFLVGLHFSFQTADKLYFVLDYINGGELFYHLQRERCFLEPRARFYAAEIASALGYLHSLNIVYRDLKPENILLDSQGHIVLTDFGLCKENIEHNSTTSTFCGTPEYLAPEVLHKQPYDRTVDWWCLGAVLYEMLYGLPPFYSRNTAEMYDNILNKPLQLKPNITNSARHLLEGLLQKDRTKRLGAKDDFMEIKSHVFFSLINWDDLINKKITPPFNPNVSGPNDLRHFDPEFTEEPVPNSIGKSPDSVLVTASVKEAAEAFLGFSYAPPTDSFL

[3] = biological target: T1, Serine/threonine-protein kinase Sgk1 (Homo sapiens); conditions: at 1 µM
[4] = biological target: T2, Serine/threonine-protein kinase Sgk2 (Homo sapiens) (UniProt Q9HBY8); conditions: at 0.1 µM
T2 sequence (whole entry): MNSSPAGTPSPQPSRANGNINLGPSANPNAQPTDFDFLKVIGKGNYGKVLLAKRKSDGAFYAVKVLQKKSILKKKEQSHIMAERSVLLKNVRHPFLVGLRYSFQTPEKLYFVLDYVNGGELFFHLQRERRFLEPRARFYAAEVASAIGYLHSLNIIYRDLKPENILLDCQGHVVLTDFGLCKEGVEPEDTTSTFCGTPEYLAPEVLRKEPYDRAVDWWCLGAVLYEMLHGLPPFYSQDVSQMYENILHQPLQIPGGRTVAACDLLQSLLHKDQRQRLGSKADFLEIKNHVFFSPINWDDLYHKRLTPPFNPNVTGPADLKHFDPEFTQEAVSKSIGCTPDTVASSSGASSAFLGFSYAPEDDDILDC

[5] = biological target: T2, Serine/threonine-protein kinase Sgk2 (Homo sapiens); conditions: at 1 µM
[6] = biological target: T3, Serine/threonine-protein kinase Sgk3 (Homo sapiens) (UniProt Q96BR1); conditions: at 0.1 µM
T3 sequence (whole entry): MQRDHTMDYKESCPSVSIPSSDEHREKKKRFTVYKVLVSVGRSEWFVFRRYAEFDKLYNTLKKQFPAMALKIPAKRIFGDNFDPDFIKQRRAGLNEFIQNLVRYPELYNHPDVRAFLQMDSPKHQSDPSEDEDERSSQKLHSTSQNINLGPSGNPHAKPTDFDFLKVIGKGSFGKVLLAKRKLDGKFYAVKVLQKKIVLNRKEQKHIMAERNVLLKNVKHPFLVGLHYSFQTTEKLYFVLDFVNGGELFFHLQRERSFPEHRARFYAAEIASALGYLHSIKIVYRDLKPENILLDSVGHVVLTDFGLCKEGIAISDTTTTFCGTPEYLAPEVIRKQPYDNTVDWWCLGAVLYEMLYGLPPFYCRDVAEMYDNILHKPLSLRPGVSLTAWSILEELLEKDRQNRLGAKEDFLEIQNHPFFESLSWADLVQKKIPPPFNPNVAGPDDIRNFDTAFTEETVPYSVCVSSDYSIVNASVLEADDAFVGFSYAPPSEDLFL

[7] = biological target: T3, Serine/threonine-protein kinase Sgk3 (Homo sapiens); conditions: at 1 µM
[8] = biological target: 5'-AMP-activated protein kinase catalytic subunit alpha-1 (Homo sapiens) (UniProt Q13131); conditions: at 0.1 µM
5'-AMP-activated protein kinase catalytic subunit alpha-1 (Homo sapiens), sequence (Q13131 whole entry, looked up): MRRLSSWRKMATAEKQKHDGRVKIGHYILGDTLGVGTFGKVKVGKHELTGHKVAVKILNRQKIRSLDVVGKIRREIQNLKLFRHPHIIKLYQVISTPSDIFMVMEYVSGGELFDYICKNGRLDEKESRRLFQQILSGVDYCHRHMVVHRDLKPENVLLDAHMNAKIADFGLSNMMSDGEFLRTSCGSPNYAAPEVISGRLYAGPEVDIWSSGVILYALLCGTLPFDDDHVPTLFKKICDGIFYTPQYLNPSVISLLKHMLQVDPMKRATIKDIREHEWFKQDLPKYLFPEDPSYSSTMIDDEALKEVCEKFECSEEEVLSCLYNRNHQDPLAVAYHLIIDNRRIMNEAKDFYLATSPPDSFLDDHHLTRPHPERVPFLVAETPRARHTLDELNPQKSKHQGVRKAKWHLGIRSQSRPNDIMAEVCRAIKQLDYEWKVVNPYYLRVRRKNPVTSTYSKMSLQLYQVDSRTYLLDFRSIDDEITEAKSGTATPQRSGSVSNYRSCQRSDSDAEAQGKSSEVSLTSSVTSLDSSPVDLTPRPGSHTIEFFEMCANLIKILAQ

[9] = biological target: 5'-AMP-activated protein kinase catalytic subunit alpha-1 (Homo sapiens) (UniProt Q13131); conditions: at 1 µM
[10] = biological target: 5'-AMP-activated protein kinase catalytic subunit alpha-2 (Homo sapiens) (UniProt P54646); conditions: at 0.1 µM
5'-AMP-activated protein kinase catalytic subunit alpha-2 (Homo sapiens), sequence (P54646 whole entry, looked up): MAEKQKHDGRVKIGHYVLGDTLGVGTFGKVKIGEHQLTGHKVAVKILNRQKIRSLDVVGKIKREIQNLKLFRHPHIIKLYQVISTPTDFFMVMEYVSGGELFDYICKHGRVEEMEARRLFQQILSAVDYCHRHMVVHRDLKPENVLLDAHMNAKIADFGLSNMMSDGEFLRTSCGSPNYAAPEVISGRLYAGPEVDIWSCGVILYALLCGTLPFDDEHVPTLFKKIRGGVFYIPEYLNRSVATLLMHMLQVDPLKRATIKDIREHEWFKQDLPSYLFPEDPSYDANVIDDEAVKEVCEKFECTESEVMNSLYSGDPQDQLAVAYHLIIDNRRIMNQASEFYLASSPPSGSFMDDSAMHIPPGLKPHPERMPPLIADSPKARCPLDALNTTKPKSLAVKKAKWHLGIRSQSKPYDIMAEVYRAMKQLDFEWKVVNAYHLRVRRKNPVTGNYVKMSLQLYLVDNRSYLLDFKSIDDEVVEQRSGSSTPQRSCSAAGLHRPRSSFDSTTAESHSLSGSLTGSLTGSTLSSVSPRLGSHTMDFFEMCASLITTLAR

[11] = biological target: 5'-AMP-activated protein kinase catalytic subunit alpha-2 (Homo sapiens) (UniProt P54646); conditions: at 1 µM
[12] = biological target: T4, NUAK family SNF1-like kinase 1 (Homo sapiens) (UniProt O60285); conditions: at 0.1 µM
T4 sequence (whole entry): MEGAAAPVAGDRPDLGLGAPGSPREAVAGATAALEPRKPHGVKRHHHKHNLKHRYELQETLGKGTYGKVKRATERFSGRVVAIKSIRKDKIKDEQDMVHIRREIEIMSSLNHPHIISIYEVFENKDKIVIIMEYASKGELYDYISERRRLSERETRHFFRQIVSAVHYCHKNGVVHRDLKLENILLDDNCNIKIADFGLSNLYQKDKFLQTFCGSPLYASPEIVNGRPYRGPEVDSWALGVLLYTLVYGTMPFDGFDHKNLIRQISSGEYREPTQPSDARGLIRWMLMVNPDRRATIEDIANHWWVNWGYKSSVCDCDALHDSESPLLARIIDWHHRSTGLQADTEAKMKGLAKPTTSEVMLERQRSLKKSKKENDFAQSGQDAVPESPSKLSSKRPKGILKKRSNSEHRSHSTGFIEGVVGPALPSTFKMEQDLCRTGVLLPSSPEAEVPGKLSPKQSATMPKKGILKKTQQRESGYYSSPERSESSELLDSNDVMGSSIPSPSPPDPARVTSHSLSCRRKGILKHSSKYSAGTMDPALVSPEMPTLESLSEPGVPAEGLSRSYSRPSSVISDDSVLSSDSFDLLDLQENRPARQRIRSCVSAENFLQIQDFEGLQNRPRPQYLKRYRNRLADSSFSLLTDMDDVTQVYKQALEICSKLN

[13] = biological target: T4, NUAK family SNF1-like kinase 1 (Homo sapiens); conditions: at 1 µM
[14] = biological target: T5, Serine/threonine-protein kinase BRSK1 (Homo sapiens) (UniProt Q8TDC3); conditions: at 0.1 µM
T5 sequence (whole entry): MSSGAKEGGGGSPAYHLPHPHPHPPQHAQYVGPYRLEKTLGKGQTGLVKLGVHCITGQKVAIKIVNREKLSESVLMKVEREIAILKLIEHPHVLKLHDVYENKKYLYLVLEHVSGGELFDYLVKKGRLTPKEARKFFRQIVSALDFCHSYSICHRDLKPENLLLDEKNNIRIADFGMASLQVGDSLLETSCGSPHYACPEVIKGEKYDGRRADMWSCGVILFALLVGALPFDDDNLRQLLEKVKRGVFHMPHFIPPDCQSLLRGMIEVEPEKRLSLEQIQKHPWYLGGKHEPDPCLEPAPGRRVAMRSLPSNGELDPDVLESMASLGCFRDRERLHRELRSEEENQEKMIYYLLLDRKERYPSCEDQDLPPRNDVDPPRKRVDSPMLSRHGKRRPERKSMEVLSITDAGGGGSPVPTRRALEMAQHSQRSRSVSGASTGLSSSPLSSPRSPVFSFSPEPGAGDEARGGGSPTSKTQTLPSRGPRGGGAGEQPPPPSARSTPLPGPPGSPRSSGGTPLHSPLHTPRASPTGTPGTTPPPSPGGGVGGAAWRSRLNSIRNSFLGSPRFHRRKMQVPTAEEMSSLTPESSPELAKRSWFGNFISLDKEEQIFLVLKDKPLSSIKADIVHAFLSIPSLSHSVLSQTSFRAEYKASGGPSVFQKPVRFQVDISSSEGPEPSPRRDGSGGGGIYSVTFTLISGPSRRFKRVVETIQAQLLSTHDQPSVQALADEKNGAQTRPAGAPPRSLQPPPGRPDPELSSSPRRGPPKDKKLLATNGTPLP

[15] = biological target: T5, Serine/threonine-protein kinase BRSK1 (Homo sapiens); conditions: at 1 µM
[16] = biological target: T6, Serine/threonine-protein kinase BRSK2 (Homo sapiens) (UniProt Q8IWQ3); conditions: at 0.1 µM
T6 sequence (whole entry): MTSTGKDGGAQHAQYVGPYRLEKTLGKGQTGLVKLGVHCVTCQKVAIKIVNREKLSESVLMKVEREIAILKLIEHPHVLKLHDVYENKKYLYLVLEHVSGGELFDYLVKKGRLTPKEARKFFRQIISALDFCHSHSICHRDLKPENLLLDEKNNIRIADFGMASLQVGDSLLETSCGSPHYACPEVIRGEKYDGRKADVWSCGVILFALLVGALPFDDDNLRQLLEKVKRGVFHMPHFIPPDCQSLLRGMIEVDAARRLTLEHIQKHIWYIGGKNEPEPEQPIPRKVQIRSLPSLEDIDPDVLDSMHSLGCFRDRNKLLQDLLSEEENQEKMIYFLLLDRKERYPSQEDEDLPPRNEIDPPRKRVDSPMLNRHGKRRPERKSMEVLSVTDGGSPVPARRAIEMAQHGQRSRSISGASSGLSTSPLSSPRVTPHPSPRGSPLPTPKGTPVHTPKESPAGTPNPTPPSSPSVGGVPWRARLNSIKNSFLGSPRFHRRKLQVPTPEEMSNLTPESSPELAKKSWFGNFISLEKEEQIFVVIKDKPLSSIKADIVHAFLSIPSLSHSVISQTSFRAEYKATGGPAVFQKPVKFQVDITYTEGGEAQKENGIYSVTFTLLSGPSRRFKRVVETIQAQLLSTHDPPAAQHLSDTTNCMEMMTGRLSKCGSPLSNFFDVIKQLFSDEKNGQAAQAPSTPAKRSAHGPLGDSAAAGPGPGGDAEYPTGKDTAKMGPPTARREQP

[17] = biological target: T6, Serine/threonine-protein kinase BRSK2 (Homo sapiens); conditions: at 1 µM
[18] = biological target: Calcium/calmodulin-dependent protein kinase type 1D (Homo sapiens) (UniProt Q8IU85); conditions: at 0.1 µM
Calcium/calmodulin-dependent protein kinase type 1D (Homo sapiens), sequence (Q8IU85 whole entry, looked up): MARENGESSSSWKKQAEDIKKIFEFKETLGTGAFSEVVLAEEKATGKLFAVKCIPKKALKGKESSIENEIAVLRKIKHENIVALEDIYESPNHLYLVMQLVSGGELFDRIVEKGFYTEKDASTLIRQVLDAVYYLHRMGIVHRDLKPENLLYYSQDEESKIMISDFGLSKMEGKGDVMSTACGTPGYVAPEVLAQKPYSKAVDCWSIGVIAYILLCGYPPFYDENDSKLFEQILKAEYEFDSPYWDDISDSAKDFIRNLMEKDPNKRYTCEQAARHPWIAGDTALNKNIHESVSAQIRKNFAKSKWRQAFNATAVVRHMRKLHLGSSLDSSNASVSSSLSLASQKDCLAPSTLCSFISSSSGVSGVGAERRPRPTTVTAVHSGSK

[19] = biological target: Calcium/calmodulin-dependent protein kinase type 1D (Homo sapiens) (UniProt Q8IU85); conditions: at 1 µM
[20] = biological target: Calcium/calmodulin-dependent protein kinase type II subunit alpha (Homo sapiens) (UniProt Q9UQM7); conditions: at 0.1 µM;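 also: reported values are averages (mean inhibition of CAMK2A)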
Calcium/calmodulin-dependent protein kinase type II subunit alpha (Homo sapiens), sequence (Q9UQM7 whole entry): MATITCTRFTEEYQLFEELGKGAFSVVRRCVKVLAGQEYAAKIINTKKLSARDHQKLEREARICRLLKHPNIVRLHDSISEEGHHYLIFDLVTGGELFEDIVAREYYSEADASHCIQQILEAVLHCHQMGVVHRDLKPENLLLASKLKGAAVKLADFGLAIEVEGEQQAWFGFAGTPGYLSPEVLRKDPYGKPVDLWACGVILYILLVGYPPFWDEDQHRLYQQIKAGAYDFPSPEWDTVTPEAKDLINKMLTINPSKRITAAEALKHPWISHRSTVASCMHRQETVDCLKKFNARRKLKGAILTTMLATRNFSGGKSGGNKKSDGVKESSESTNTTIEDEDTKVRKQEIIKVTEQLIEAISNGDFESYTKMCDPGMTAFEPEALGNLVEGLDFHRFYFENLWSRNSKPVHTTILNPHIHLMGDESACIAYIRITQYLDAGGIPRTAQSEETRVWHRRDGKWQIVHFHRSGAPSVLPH

Ribosomal protein S6 kinase alpha-6 (Homo sapiens), sequence (Q9UK32 whole entry): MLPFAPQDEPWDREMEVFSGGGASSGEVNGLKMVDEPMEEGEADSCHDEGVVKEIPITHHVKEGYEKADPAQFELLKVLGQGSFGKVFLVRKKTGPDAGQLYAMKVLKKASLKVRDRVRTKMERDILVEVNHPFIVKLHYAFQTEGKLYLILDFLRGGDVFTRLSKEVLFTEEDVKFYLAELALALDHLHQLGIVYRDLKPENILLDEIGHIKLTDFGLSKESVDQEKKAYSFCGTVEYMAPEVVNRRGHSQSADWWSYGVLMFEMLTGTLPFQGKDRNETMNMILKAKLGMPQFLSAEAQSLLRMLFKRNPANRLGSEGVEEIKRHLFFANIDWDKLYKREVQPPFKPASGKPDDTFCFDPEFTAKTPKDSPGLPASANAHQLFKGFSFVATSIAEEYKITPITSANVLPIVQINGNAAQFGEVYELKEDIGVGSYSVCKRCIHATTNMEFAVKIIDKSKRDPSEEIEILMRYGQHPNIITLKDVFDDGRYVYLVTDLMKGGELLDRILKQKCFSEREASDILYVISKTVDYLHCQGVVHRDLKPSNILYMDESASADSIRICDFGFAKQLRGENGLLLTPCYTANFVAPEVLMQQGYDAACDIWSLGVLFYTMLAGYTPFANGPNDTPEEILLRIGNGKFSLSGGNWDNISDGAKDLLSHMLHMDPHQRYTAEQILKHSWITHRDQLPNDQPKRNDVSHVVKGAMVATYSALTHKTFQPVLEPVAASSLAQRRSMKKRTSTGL

| SMILES | inhibition [1] | inhibition [2] | inhibition [3] | inhibition [4] | inhibition [5] | inhibition [6] | inhibition [7] | inhibition [8] | inhibition [9] | inhibition [10] | inhibition [11] | inhibition [12] | inhibition [13] | inhibition [14] | inhibition [15] | inhibition [16] | inhibition [17] | inhibition [18] | inhibition [19] | inhibition [20] |
| --- | --- | --- | --- | --- | --- | --- | --- | --- | --- | --- | --- | --- | --- | --- | --- | --- | --- | --- | --- | --- |
| CN1CCN(Cc2ccc(-c3cc4ncnc(Nc5ccc(OCc6cccc(F)c6)c(Cl)c5)c4s3)o2)CC1 | 2.87% and 4.99% | 2.87% and 4.63% | 3.57% and 7.64% | 1.23% and 4.49% | 1.46% and 3.55% | 1.48% and 4.43% | 2.48% and 5.69% | 2.4% and 5.32% | 3% and 5.69% | 3.72% and 4.13% | 4.56% and 5.82% | 0.69% and 0.76% | 4.56% and 2.98% | 0.8% and -0.05% | 2.8% and -0.24% | 2.16% and 1.05% | 4.75% and 4.26% | 0.32% and 0.88% | 2.5% and 0.41% | 0.12% and 4.61% |
| Cc1cc(O)cc(C)c1/C=C/c1cncc(C(N)=O)c1 | 1.18% | 1.6% | 2.14% | 3.61% | 3.1% | 1.2% | 1.31% | 1.98% | 1.85% | 2.5% | 3.4% | 0.73% | 2.46% | 3.32% | 15% | 2.91% | 9.42% | 4.14% | 1.23% | 7.97% |
| COC(=O)Nc1nc2ccc(Oc3ccc(NC(=O)Nc4cc(C(F)(F)F)ccc4F)cc3)cc2s1 | 1.65% | 0.33% | 0.95% | -4.85% | 0.53% | 1.37% | 1.57% | -0.71% | 0.03% | 0.72% | 1.67% | -0.54% | -3.55% | -0.58% | 0.34% | -0.27% | 0.24% | 0.5% | 2.93% | -0.9% |
